Potency and affinity values are given separately. The source made the active and inactive calls. Entries that show only a call come without a potency. The rule behind the calls is not given here.
assay: Vero cell cytotoxicity, dose response, cytotoxicity control for M. tuberculosis growth inhibitor project, Vero cells, purified and synthesized compounds, set 5 (AID 504909); settings: series mostly up to 100 µM

Structure (SMILES)	outcome
O=C(CSc1ccccn1)NC1CCCCC1	inactive
O=C(CSc1nc2c(c(=O)[nH]1)CCCC2)NC1CCCCC1	inactive
CC[C@@H](CO)NCCN[C@@H](CC)CO	inactive
O=c1[nH]c(=S)[nH]c2ccccc12	inactive
COc1c(N2CCNC(C)C2)c(F)cc2c(=O)c(C(=O)O)cn(C3CC3)c12 (configuration not stated)	inactive
Cc1[nH]c(=S)[nH]c(=O)c1C	inactive
CN[C@@H]1[C@H](O[C@H]2[C@H](O[C@H]3[C@H](O)[C@@H](O)[C@H](N=C(N)N)[C@@H](O)[C@@H]3N=C(N)N)O[C@@H](C)[C@]2(O)C=O)O[C@@H](CO)[C@H](O)[C@H]1O	inactive
CC[N+](C)(CC)CCCCOc1ccc2c(c1)C(=O)c1cc(OCCCC[N+](C)(CC)CC)ccc1-2	inactive
Cc1nc(SCC(=O)NC2CCCC2)[nH]c(=O)c1C	inactive
CCC(Sc1nc2ccccc2c(=O)[nH]1)C(=O)Nc1cccc(OC)c1 (configuration not stated)	inactive
O=C(CSc1nc2ccccc2c(=O)[nH]1)NC1CCCC1	inactive
Cn1c(SCC(=O)NC2CCCCC2)nc2ccccc2c1=O	inactive
CCCc1cc(C(N)=S)ccn1	inactive
CCOC1OC(=O)C(Cl)=C1Nc1ccccc1C (configuration not stated)	inactive
NC(=O)c1cnccn1	inactive
Cc1c[nH]c(=S)[nH]c1=O	inactive
Cc1nc(SCC(=O)N(C)c2ccccc2)[nH]c(=O)c1C	inactive
CC(C)CCNC(=O)CSc1nc2ccccc2c(=O)[nH]1	inactive
CCOC(=O)CSc1nc(C)c(C)c(=O)[nH]1	inactive
CN(C)C(=O)CSc1nc2ccccc2c(=O)[nH]1	inactive
Cc1cnc(SCC(=O)NC2CCCCC2)[nH]c1=O	inactive
COc1cccc(NC(=O)CSc2nc3c(c(=O)[nH]2)CCC3)c1	inactive
COC(=O)c1ccc(CNc2c(N3CCCC3)c(=O)c2=O)cc1	inactive
Cc1nc(SCC(N)=O)[nH]c(=O)c1C	inactive
CCC(Sc1nc2c(c(=O)[nH]1)CCC2)C(=O)Nc1cccc(OC)c1 (configuration not stated)	inactive
Cc1cccc(/C=C/C(=O)c2ccc([N+](=O)[O-])o2)c1	inactive
O=C(CSc1nc2ccccc2c(=O)[nH]1)NC1CCCCC1	inactive

Reference: PubChem BioAssay AID504909 (Southern Research Specialized Biocontainment Screening …, 2011)
